# Test results from PubChem BioAssay AID686978 (National Center for Advancing Translational Sciences (NCATS), 2013).
# Hit rate of the full screen: of about 420,000 compounds, about 64,000 (15%) were called active. Inconclusive results (about 27%) are left out. The call rests on the fitted dose curve; in most records, active means well fitted inhibition curve with a large enough effect; inconclusive means small, poorly fitted or top-dose-only effect; inactive means flat fitted curve, though single readings scatter. These entries were drawn from the full list. Entries that show only a call come without a potency.
# Assay: qHTS for Inhibitors of human tyrosyl-DNA phosphodiesterase 1 (TDP1): qHTS in cells in absence of CPT; further: nearly all actives have a fitted effect of over 55% in size
# Details: DT40 Tdp1-/- hTDP1 cells, no CPT, ATP luminescence, 48 h; activity change, negative = growth inhibition: at 46.2 µM (top of the series)
# How it was run: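 Growth kinetics read by CellTiter-Glo luminescence after ≥48 hr at 37 °C. Cells: DT40 Tdp1-/- stably carrying human TDP1, 400 per well, compound exposure in the absence of CPT (DMSO vehicle).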
# Potency means the concentration at half of the fitted maximal effect.
row,Compound,Potency
1,CN(C)c1ccc(C(CC(=O)O)C(=O)O)cc1 (stereo not drawn),inactive
2,O=C(CSc1nnc(Cc2ccccc2)n1-c1ccccc1)N1CCOCC1,inactive
3,Cc1[nH]c(C)c(S(=O)(=O)N2CCC(C)CC2)c1C(=O)N1CCCC1,inactive
4,CC(=O)Nc1cccc(-c2cnc3ccccc3n2)c1,inactive
5,O=C(NCc1ccc(F)cc1F)[C@@H]1CCCN1C(=O)[C@@H]1CCCN1C(=O)c1cccc(Cl)c1,inactive
6,CC(C)c1cc(CN2CCOCC2)cc(C(C)C)c1O,inactive
7,CSc1ncc(C(=O)NCCCc2ccccc2)c(C)n1,inactive
8,Cc1cc([N+](=O)[O-])ccc1NS(=O)(=O)c1ccccc1,23.1 µM (active)
9,Cc1ccc(-n2nc3c(c2NC(=O)c2ccc4c(c2)OCO4)CSC3)c(C)c1,inactive
10,COC(=O)C1CCCCN1C(=O)c1ccc(OC2CCN(C(C)=O)CC2)c(OC)c1 (stereo not drawn),inactive
11,O=C(O)c1ccc(Cn2cnc3c(=S)nc[nH]c32)cc1,inactive
12,CC(C)CCN1NC2(CCC(C)CC2)NC1=S (stereo not drawn),inactive
13,Oc1ccccc1/C=N/n1c(-c2cccs2)n[nH]c1=S,inactive
14,CN(C1CCS(=O)(=O)C1)S(=O)(=O)c1ccc2ccccc2c1 (stereo not drawn),inactive
15,CCN(CC)P(=O)(C(NC(=O)OC)C(F)(F)C(F)(F)C(F)(F)C(F)F)N(CC)CC (stereo not drawn),inactive
16,CCC(=O)Nc1cccc(NC(=O)c2cccnc2)c1,inactive
17,Cn1ccc(NC(=O)Nc2ccc(Cl)cc2)n1,inactive
18,Cc1cccc(N2CCN(C3=C(c4ccccc4)C(=O)c4ccccc43)CC2)c1C,11.6 µM (active)
19,CCCCN1C(=O)c2[nH]nc(-c3ccccc3O)c2C1c1cccc(OCc2ccccc2)c1 (stereo not drawn),18.4 µM (active)
20,Cc1nn(-c2ccccc2)c2c1C(=O)NC(=O)C(C)(C)C2,inactive
21,Cc1c(NC(=S)Nc2ccccc2)c(=O)n(-c2ccccc2)n1C,inactive
22,CCOC(=O)N1CCN(CC(=O)c2c(C)[nH]c3ccccc23)CC1,18.4 µM (active)

row,Compound,Potency
1,CCCN1CCN(CCCNC(=O)Cn2nc(CC)n3c(cc4occc43)c2=O)CC1,inactive
2,COc1ccc(OC)c(NC(=O)c2cnn(-c3ccccc3Cl)c2NC(=O)c2ccco2)c1,inactive
3,CCCCC12CN3CC(C)(CN(C1)C3c1ccc(O)c(OC)c1)C2=O (stereo not drawn),inactive
4,Cc1cccc(-n2ccnc2SCC(=O)Nc2cccc3ccccc23)c1C,16.4 µM (active)
5,Nc1[nH][nH]c(=O)c1N=Nc1ccc2c(c1)OCO2,inactive
6,O=C1/C(=C/c2cccs2)SC(=S)N1C1CCS(=O)(=O)C1 (stereo not drawn),18.4 µM (active)
7,O=C(N/N=C/c1ccco1)c1ccc(NC(=O)C2CC2)cc1,inactive
8,O=C(O)/C=C/c1ccc2c(c1)OCCO2,inactive
9,NC(=O)CCCC1=NS(=O)(=O)c2ccccc2N1,inactive
10,Cc1ccc2oc(=O)ccc2c1,inactive
11,COc1cc2c(cc1OC)C(=O)NCC(C)(C)O2,inactive
12,O=C1C(c2ccccn2)=[N+]([O-])c2ccccc21,inactive
13,COc1ccc(CN2CCCC(C(=O)c3ccc(Cl)cc3)C2)cc1Cn1cncn1 (stereo not drawn),18.4 µM (active)
14,Fc1ccc(Nc2nnns2)cc1,inactive
15,CC(C)C(=O)N1CC(=O)Nc2ccc(F)cc2C1c1ccc(F)cc1 (stereo not drawn),inactive
16,Cc1ccc(C(CC(=O)O)Nc2nc(N3CCCCC3)nc(N3CCCCC3)n2)cc1 (stereo not drawn),inactive
17,CC(C)(C)NC(=O)/C(=C/c1cccnc1)NC(=O)c1ccco1,inactive
18,COc1cc(C(CC(=O)NCCC(C)C)N2Cc3ccccc3C2=O)cc(OC)c1OC (stereo not drawn),inactive
19,O=C(Nc1ccc(CN2CCOCC2)cc1)c1cc(Cl)ccc1Cl,inactive
20,c1ccc(CCn2nnnc2CN2CCN(C3CCCC3)CC2)cc1,inactive
21,COCCCN(C(=O)Cn1ncc2c(=O)oc3ccc(C)cc3c21)C(C)c1ccncc1 (stereo not drawn),inactive
22,Cc1cccc(NC(=O)CSc2nc(-c3ccco3)cc(C(F)(F)F)n2)c1C,9.2 µM (active)

row,Compound,Potency
1,C=CCOc1ccccc1/C=N/NC(=O)Cc1ccccc1,inactive
2,Cc1cn(C2OC[C@@H](O)[C@@H]2CO)c(=O)[nH]c1=O (stereo partly drawn),inactive
3,CC(C)Nc1ncnc2c1nnn2Cc1ccccc1,inactive
4,CC(=O)Nc1ccc(S(=O)(=O)Oc2ccc(Br)cc2C(=S)N2CCOCC2)cc1,inactive
5,Cc1ccc(C(=O)N2CCc3cc(CNC(=O)c4ccc(Br)cc4)ccc32)cc1,14.6 µM (active)
6,CCn1ncc(C2=NOC(C(=O)N3CCN(c4ccccc4)CC3)C2)c1C (stereo not drawn),inactive
7,CCC1S/C(=N/N=C/c2ccco2)NC1=O (stereo not drawn),inactive
8,COc1cc2c(cc1OC)CN(CC(=O)Nc1ccc(F)cc1)CC2,inactive
9,c1ccc2c(c1)CSc1sccc1C2=C1CCNCC1,16.4 µM (active)
10,O=C(Nc1cccnc1)c1cc([N+](=O)[O-])ccc1Cl,inactive
11,CC(=O)Oc1cccc(N2C(=O)C3CC=C(Cl)CC3C2=O)c1 (stereo not drawn),inactive
12,COc1ccc(-c2nc3sc(CCNS(=O)(=O)c4ccc(F)c(C)c4)c(C)n3n2)cc1,20.6 µM (active)
13,COc1ccc2cc(S(=O)(=O)Nc3ccccn3)ccc2c1,inactive
14,Cc1cc(=O)[nH]c(SCC(=O)N2c3ccccc3CC2C)n1 (stereo not drawn),inactive
15,CCOC(=O)Cn1c(-c2cccnc2Cl)nc2ccccc21,inactive
16,CCOc1ccc(OCC)c(-c2c(=O)n(OCc3ccc(Cl)cc3)c3ccccc3[n+]2[O-])c1,8.2 µM (active)
17,COc1ccccc1NC(=S)NC(=O)C(C)C,inactive
18,CC(Cc1cccs1)NC(=O)c1cccc(Cl)c1 (stereo not drawn),inactive
19,CCN(CC)c1ccc(NC(=O)C2CCC(CNc3c(N4CCCC4)c(=O)c3=O)CC2)c(C)c1 (stereo not drawn),14.6 µM (active)
20,O=C(c1ccco1)N1CCN(CCOc2ccccc2)CC1,inactive
21,CCCCNC(=O)c1cc(-c2ccc(Cl)c(Cl)c2)on1,inactive
22,COc1cccc(CNC(=O)c2n[nH]c3ccccc23)c1,16.4 µM (active)

row,Compound,Potency
1,CCSC1(SCC)N=C(N)C2(C#N)C(c3ccccc3)NC(C)=CC12C#N (stereo not drawn),inactive
2,O=C(CNC(=O)[C@@H]1Cc2ccccc2CN1)NC1CCCCC1,inactive
3,OC(CBr)CN1CCCCC1 (stereo not drawn),inactive
4,Cc1cc(C)cc(NC(=O)CCCc2nc(-c3ccccc3Cl)no2)c1,inactive
5,CCCNc1ncnc2sc(C)c(C)c12,13 µM (active)
6,CCc1nnc(NS(=O)(=O)c2ccc(NS(=O)(=O)c3ccccc3)cc2)s1,inactive
7,O=C1c2ccccc2C(=O)C1c1ccccc1,inactive
8,COc1cccc(NC(C)=[N+](C)CCNS(=O)(=O)c2ccc(Cl)cc2)c1,inactive
9,C=CCN1CCN(C(=O)CCCc2ccccc2)CC1,inactive
10,Nc1nc(SC23CC4CC(CC(C4)C2)C3)ns1,inactive
11,Cc1ccc(NC(=O)c2ccccn2)cc1S(=O)(=O)N1CCOCC1,inactive
12,CC(=O)NCc1ccc(S(=O)(=O)NC2CCN(Cc3ccccc3)CC2)cc1,inactive
13,COc1ccc(NC(=O)C(CC(C)C)NS(=O)(=O)c2ccc3c(c2)CCN3C(C)=O)cc1OC (stereo not drawn),inactive
14,CC1(C)CC(=O)C=C(NCCCNC2CCCCC2)C1,inactive
15,COc1ccc(NC(=O)C2C3CCC(O3)C2C(=O)O)cc1OC (stereo not drawn),inactive
16,COC(=O)c1ccc(CNC(=O)c2ccc3oc(C(C)C)nc3c2)cc1,inactive
17,O=S(=O)(c1ccc(Cl)s1)N1CCC2(CC1)OCCO2,inactive
18,COc1ccc(C(=O)OCC(=O)Nc2cccc(C(C)=O)c2)cc1OC,inactive
19,N#Cc1ccc(C(=O)Nc2nc(-c3cccs3)c(C(=O)C(F)(F)F)s2)cc1,1.3 µM (active)
20,C/C(=N\NC(=O)Cc1ccccc1[N+](=O)[O-])c1cccnc1,inactive
21,CN1CCNC(=O)C1CC(=O)N1CC=C(c2ccc(F)cc2)CC1 (stereo not drawn),inactive
22,CN(CC(O)COc1ccc(S(=O)(=O)N2CCOCC2)cc1Cl)C1CCCCC1 (stereo not drawn),inactive

row,Compound,Potency
1,O=C(O)/C=C/C(=O)Nc1ccc(F)cc1F,inactive
2,CC(Oc1ccc(F)cc1)C(=O)Nc1cc(S(=O)(=O)N2CCOCC2)ccc1N1CCN(C)CC1 (stereo not drawn),inactive
3,O=C(Nc1ccccc1-c1ccccc1)c1cccs1,23.1 µM (active)
4,COc1ccc(NC(=O)C2(C)Cc3c(-c4cccc(NC(C)=O)c4)ccnc3O2)cc1 (stereo not drawn),1.16 µM (active)
5,CC(C)c1cc(C(=O)N/N=C/C(Br)=C/c2ccccc2)n[nH]1,2.59 µM (active)
6,COCCNC(=O)c1snc2ccc(Cl)cc12,inactive
7,CCOC(=O)c1c(Cc2ccc(Cl)cc2)c[nH]c1C,inactive
8,COc1ccc(CCNC(=O)COC(=O)C2CCCCC2)cc1,inactive
9,CC(C)C(c1nnnn1C1CCCCC1)N1CCN(C(=O)c2ccco2)CC1 (stereo not drawn),inactive
10,Cc1cccc(N2CCN(C(=O)c3cnc(N4CCCC4)nc3C)CC2)c1C,20.6 µM (active)
11,COc1cccc2c1OCC(C(=O)NCc1ccc(Cl)cc1Cl)=C2,inactive
12,COc1ccccc1NC(=O)CSc1nnc(C)n1CC1CCCO1 (stereo not drawn),inactive
13,COc1ccc2c(c1)CCCO[C@]21O[C@H](CCO)C[C@H](O)[C@H]1O,inactive
14,O=C(O)CCn1c(O)c(C=C2N=c3ccccc3=N2)sc1=S,18.4 µM (active)
15,COc1ccc(N2C(=O)CNC2=S)cc1,inactive
16,COc1cc(OC)cc(-c2sc3ccc(OC)cc3c2-c2ccc3cc[nH]c3c2)c1,inactive
17,COc1ccc(C(=O)Nc2cc(C)ccc2NC(=O)COc2ccccc2)cc1,inactive
18,CCOc1ccc(Nc2nc(Cc3nnc(SCC(=O)NC4CCCC4)n3C)cs2)cc1,inactive
19,CN(C)c1ccc(/C=C/c2sc3ccccc3[n+]2C)cc1,0.141 µM (active)
20,CC1CCCN(C(=O)Cn2c(=O)oc3ccccc32)C1 (stereo not drawn),inactive
